An excerpt weighted towards active compounds, which were near 2% of everything screened.
STK33 kin inh – inhibitors of human STK33 kinase. Q9BYT3. ADP-Glo luminescence, MBP substrate. inhibition, % at 12.5 µM. hit rate 0.44% among 27,000; in the data active means inhibition above about 20%; inconclusive means no clear call, values can overlap the other calls
ID4 binder – binders of human ID4 protein; P47928; small molecule microarray, Flag-ID4 binding, fluorescence F/B; calls only; hit rate 1.2% among 31,000; call rule not given here;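 further: a binder raises fluorescence above local background on the spot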
Target sequence (P47928 whole entry, looked up): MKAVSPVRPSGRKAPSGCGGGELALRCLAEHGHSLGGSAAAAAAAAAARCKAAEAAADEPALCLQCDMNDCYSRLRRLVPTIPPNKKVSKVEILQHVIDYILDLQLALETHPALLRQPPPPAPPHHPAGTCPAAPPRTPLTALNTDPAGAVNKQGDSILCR
p53 PUMA act – re-activators of the mutant p53 pathway; activation, % at 9.98 µM; hit rate 1.5% among 28,000; AID 624151; SW480 PUMA-promoter luciferase, p53 mutant reactivation; in the data active means activation above about 52%; inconclusive means no clear call, values can overlap the other calls
* hit, by the source's call; i = inactive; ? = inconclusive; . = no result shown; + = active, no number.

SMILES	STK33 kin inh	ID4 binder	p53 PUMA act
Cc1ccnc(SCC(=O)Nc2oc(-c3ccccc3)c(-c3ccccc3)c2C#N)n1	-6	i	10
O=C(COc1ccc([N+](=O)[O-])cc1)Nc1cccc(-c2nc3cc(Cl)ccc3o2)c1	3	i	60*
O=C(NC(=S)Nc1ccc(Cl)c(C(=O)O)c1)c1cccc(COc2ccccc2)c1	-1	+	2
CC1(C)CC(=O)C2=C(C1)c1c(ccc3ncccc13)NC2C1CC=CCC1 (centres undefined)	.	i	-44
O=c1c(O)c(-c2ccccc2)oc2cc(O)cc(O)c12	1	.	47
COc1cc(OC)cc(-c2nnc(SCC(=O)Nc3sc4c(c3C#N)CCCC4)o2)c1	-3	i	6
FC(F)(F)c1ccc(-c2n[nH]c(=S)s2)nc1	-4	.	.
COc1ccc(-c2cc(C(F)F)n3ncc(C(=O)Nc4cccc(NC(C)=O)c4)c3n2)cc1	0	i	-47
COc1ccc2c(=O)c(CC(=O)O)coc2c1	2	i	.
COc1ccc(S(=O)(=O)N2CCN(Cc3cccc(OCCO)c3)CC2)cc1	-2	.	.
Cc1sc(NC(=O)c2cc(-c3ccccc3)nc3ccccc23)c(C(=O)NCc2cccnc2)c1C	1	i	-11
Cc1ccc(-c2nc3ccccc3o2)cc1NC(=O)CN1C(=O)c2ccccc2C1=O	1	i	-2
Cc1cc(Cl)ccc1OCC(=O)Nc1cccc(NC(=O)c2ccccc2C)c1	2	i	57*
Cc1cc(C)cc(OCC(=O)Nc2cccc(-c3nnc(-c4ccco4)o3)c2)c1	13	i	42
CCc1nc(SCC(=O)N2CCCc3ccccc32)n[nH]1	-4	i	14
COc1cccc(OCC(=O)Nc2ccc(-c3nc4ccccc4[nH]3)cc2)c1	-2	+	5
Cc1cc(C)c(NC(=O)CSc2nc3ccc(NC(=O)c4ccccc4C)cc3s2)c(C)c1	0	i	-6
COc1ccc(NC(=O)c2ccc(OC(C)C(=O)Nc3ccccc3C(F)(F)F)cc2)cc1Cl (centres undefined)	0	i	-2
Cc1ccc(-c2cc(C(=O)Nc3sc(C)c(-c4ccccc4)c3C(N)=O)c3ccccc3n2)o1	-1	i	105*
O=[N+]([O-])c1ccc(N2CCN(S(=O)(=O)c3ccc(F)cc3)CC2)cc1NCc1cccnc1	7	i	3
CC(=O)c1cccc(N(CC(=O)Nc2ccc(C(F)(F)F)cc2)S(C)(=O)=O)c1	-6	i	13
C[C@@H]1CN([C@@H](C)CO)C(=O)c2cccc(N(C)C)c2O[C@H]1CN(C)S(=O)(=O)c1ccc(Cl)cc1	.	i	-7
CC(=O)Nc1ccccc1NC(=O)COc1ccc(Br)cc1Cl	-1	i	12
O=C(COc1ccc([N+](=O)[O-])cc1)Nc1cccc2cccnc12	4	i	64*
NCCCCCNC(=O)[C@H]1C[C@H]2C(=O)N3CCC[C@H]3C(=O)N2[C@H]1c1cccc(OCCO)c1	-2	.	.
SMILES	STK33 kin inh	ID4 binder	p53 PUMA act
CNC[C@H]1Oc2ccc(NC(=O)Nc3ccc4c(c3)OCO4)cc2C(=O)N([C@@H](C)CO)C[C@@H]1C	5	i	-4
CC(=O)c1ccc(NC(=O)CSc2nccn2C)cc1	-2	i	93*
COc1c(O)cc2oc(-c3ccc(O)cc3)cc(=O)c2c1O	15	.	58*
O=C(N[C@@H](Cc1ccccc1)Cn1cc(CN2C(=O)COC[C@H]2c2ccccc2)nn1)c1ccccc1	.	i	.
Cc1cccc2c1N(C)C(=O)C2(O)CC(=O)c1ccco1 (centres undefined)	-4	i	-14
Cc1cc(=O)n2[nH]c(NCc3cccc([N+](=O)[O-])c3)nc2n1	-2	i	-3
CCN(CC)C(=O)c1cc(-c2ccc(Cl)c(Cl)c2)on1	.	i	72*
Cc1cccc(C)c1OCC(=O)Nc1ccccc1C(=O)NC1CCCCC1	3	i	12
N#Cc1ccc(NC(=O)c2ccc(Br)o2)cc1	.	i	64*
O=C(CCN1C(=O)c2ccccc2C1=O)Nc1ccc(-c2nc3ccccc3[nH]2)cc1	7	i	20
O=[N+]([O-])c1ccc(OCCCSc2ncccn2)cc1	0	i	57*
COC(=O)c1cc(OC)c(OC)cc1NC(=O)CN1CCCCC1	-4	i	18
Clc1cccc(C=NC=Nc2cccc(Cl)c2)c1	.	i	73*
O=C(CCc1ccc(O)cc1)c1c(O)cc(O[C@@H]2O[C@H](CO)[C@@H](O)[C@H](O)[C@H]2O)cc1O	?	i	18
O=C(CSc1nc2ccccc2s1)Nc1ccc2c(c1)OCCO2	2	i	19
C[C@H](CO)N1C[C@H](C)[C@H](CN(C)C(=O)Nc2ccccc2)Oc2ccc(NC(=O)CCCN(C)C)cc2C1=O	-1	i	6
C/C=C/[C@H](CC(=O)N1Cc2ccccc2C[C@H]1CO)[Si](C)(C)c1ccc(OC)cc1	10	i	.
Cc1ccc2oc(-c3cccc(NC(=O)COc4cccc(C)c4C)c3)nc2c1	0	i	34
Cc1ccc(S(=O)(=O)NC2CCN(Cc3ccc(OCCO)cc3)CC2)cc1	2	+	.
NCCCCCCNC(=O)[C@H]1C[C@H]2C(=O)N[C@@H](Cc3ccccc3)C(=O)N2[C@H]1c1cccc(OCCO)c1	-10	+	.
N#Cc1cc[n+](CC(=O)c2ccc(NC(=O)c3ccccc3)cc2)cc1	12	.	.
COC(=O)Nc1sc2c(c1C(=O)NCc1ccco1)CCC2	3	i	2
Cn1nnnc1SCC(=O)Nc1ccc(I)cc1	-2	i	78*
O=C(COc1ccc([N+](=O)[O-])cc1)Nc1ccc2oc(-c3cccc(Cl)c3)nc2c1	5	i	12
Cc1ccc(-c2nnc(SCC(=O)Nc3ccccc3C(C)(C)C)n2C)cc1	-2	i	-11
SMILES	STK33 kin inh	ID4 binder	p53 PUMA act
COc1ccc(CN(C)C[C@H]2Oc3ccc(NC(=O)Cc4cn(C)c5ccccc45)cc3CC(=O)N([C@@H](C)CO)C[C@H]2C)cc1	.	i	-7
COc1cc(/C=C/c2ccc(OC)cc2OC)cc(OC)c1	.	i	121*
COc1ccc(C2CC(=O)c3c(O)cc(O)cc3O2)cc1O (centres undefined)	3	i	63*
Cc1ccc(NC(=O)C2CC(=O)n3cnnc3N2)cc1 (centres undefined)	1	i	1
Cc1noc(C)c1NC(=O)N(C)C[C@H]1Oc2ccc(NC(=O)Nc3ccc(F)cc3)cc2CC(=O)N([C@@H](C)CO)C[C@@H]1C	-3	.	.
O=C(Nc1ccc(Cl)c(Cl)c1)C(Cc1ccccc1)N1C(=O)c2ccccc2C1=O (centres undefined)	-1	i	10
Cn1nnnc1SCC(=O)Nc1ccc([N+](=O)[O-])cc1	5	i	9
COC(=O)c1cc(OC)c(OC)cc1NC(=S)N1CCC(C(N)=O)(N2CCCCC2)CC1	2	+	4
Cn1c(=O)c2[nH]c(NCCN3CCOCC3)nc2n(C)c1=O	3	+	-7
Cc1cc(=O)oc2cc(NC(=S)NCCCN3CCCC3=O)ccc12	-1	i	39
OCCN(CCO)c1nc(-c2ccccc2)nc2sc(-c3ccccc3)cc12	-2	i	-3

Bioassay records from PubChem BioAssay.
